Most compounds without a hit are left out; they make up all but 11% or so of the library.
3T3 cytotox = kills NIH 3T3 cells | NIH 3T3 viability, CellTiter-Glo ATP luminescence, 48-72 h | AID 1345082 | Potency, µM (doses to about 96.7 µM), inactives show at the highest dose activity change, negative = cytotoxicity, most hits filed as inhibitors | 94,000 compounds, 4.3% hits; note: nearly all actives have a fitted effect of over 55% in size
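NIH 3T3 cells at 400 cells/well received 23 nL of compound by pintool and were incubated 48 or 72 h at 37 °C. Viability was read as ATP-coupled CellTiter-Glo luminescence.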
HEK cytotox = HEK 293 cell cytotoxicity | 94,000 compounds, 6.6% hits | AID 1345083 | HEK 293 viability, ATP luminescence (CellTiter-Glo), 48-72 h | Potency, µM (doses to about 115 µM), for inactives: at the highest dose activity change, negative = cytotoxicity, most hits filed as inhibitors; note: nearly all actives have a fitted effect of over 60% in size
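Read-out: CellTiter-Glo ATP luminescence. Cells: HEK 293, 250 cells/well. Exposure: 48 or 72 hr, 37 degree Celsius.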
hNpr1 antagonist = antagonists of human natriuretic peptide receptor Npr1 | HEK293 hNpr1 GloSensor cGMP, ANP-stimulated luminescence | 76,000 compounds, 1.6% hits | P16066 | Potency, µM (titrated, usually from 46.3 µM), for inactives: at the highest dose activity change, negative = inhibition, usual class: inhibitors; calls by dose curve; note: nearly all actives have a fitted effect of over 60% in size
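Compound pre-incubated 30 min at room temperature on GloSensor-loaded HEK293 cells stably carrying hNpr1 and the pGS-40F cGMP biosensor. Stimulation uses hNppA at 0.1 nM final; luminescence is taken at baseline and 20 min post-agonist.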
FLuc inh = Photinus pyralis luciferase inhibition; P08659; purified P. pyralis luciferase, luminescence, biochemical; Potency, µM (highest dose often 115 µM), usual class: inhibitors; 76,000 compounds, 2.5% hits; AID 1347043; note: nearly all actives have a fitted effect of over 65% in size
Target sequence (P08659 whole entry, looked up): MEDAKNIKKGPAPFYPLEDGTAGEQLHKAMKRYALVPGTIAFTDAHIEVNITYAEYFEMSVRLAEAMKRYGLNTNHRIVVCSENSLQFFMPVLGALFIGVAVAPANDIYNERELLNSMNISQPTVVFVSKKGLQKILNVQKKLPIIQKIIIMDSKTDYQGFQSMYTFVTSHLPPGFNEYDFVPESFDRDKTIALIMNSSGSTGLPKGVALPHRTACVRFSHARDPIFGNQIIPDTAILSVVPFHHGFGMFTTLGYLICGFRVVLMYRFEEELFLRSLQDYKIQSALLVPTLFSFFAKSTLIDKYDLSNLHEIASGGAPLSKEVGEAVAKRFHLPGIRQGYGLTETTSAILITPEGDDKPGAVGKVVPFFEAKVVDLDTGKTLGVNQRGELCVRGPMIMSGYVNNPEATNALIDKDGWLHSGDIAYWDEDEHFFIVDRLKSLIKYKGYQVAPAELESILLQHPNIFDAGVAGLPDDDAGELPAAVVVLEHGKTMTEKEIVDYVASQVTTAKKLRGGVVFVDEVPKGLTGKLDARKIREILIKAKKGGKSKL
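Inhibitors were tested against purified firefly luciferase in a biochemical, low-substrate format (both substrates at 10uM) and luminescence measured with a CCD imager.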
The depositor's hits bear a star; i = inactive; ? = inconclusive; · = no result shown; ! = a repeat was not active; [ ] = another dose, or the depositor's remark. Unless noted, calls come from the whole dose curve; as a rule, active = well fitted curve in the direction sought with a large enough effect; inconclusive = small, poorly fitted or top-dose-only effect, or another doubt; inactive = no such curve, though single readings can be large; an effect the other way counts as inactive or inconclusive. % is set by controls: 0 for no effect and ±100 for the full control effect; potency is the fitted concentration of half-maximal effect.

SMILES | 3T3 cytotox | HEK cytotox | hNpr1 antagonist | FLuc inh
Cc1noc(C)c1-c1cc(-c2ccccc2O)cn2cncc12 | 25.1µM* | 50.1µM* | -20.1%[70.6 µM] | i
CC1=NS(=O)(=O)N(C)C=C1C(=O)OCc1nc(-c2cccc(F)c2)no1 | -24.4% | ? | ? | i
C#CCN(C)C[C@@H]1C=C(C)[C@H](Cc2nnc(-c3ccccc3F)o2)C[C@H]1C(C)C | 79.4µM* | 79.4µM* | ? | i
CC(C)n1ccnc1CN1CCCC12CCN(c1ccc(C(F)(F)F)cn1)CC2 | ? | 35.5µM* | 2.5% | i
O=C(c1ccccc1OC1CCN(Cc2ccc(-n3cccn3)cc2)CC1)N1CCCCC1 | -15.4% | ? | 0.5% | i
COc1ccc(-c2[nH]ncc2CNC(=O)C(c2ccccc2F)N(C)C)cc1 (stereo unspecified) | -18.9% | ? | 0.5% | i
OC[C@@H]1CN(Cc2ccccc2OC(F)(F)F)C[C@H]1c1ccncc1 | ? | ? | -28.9% | i
Cc1cccc(OCC(=O)Nc2ccc(-c3nnc4n3CCCC4)cc2)c1 | ? | -16.3% | -4.8% | i
COc1cccc(-c2cc(C3CCN(C(=O)c4ccc(Cl)cc4)CC3)[nH]n2)c1 | ? | 44.7µM* | ? | i
O=C(N1CCOCC1)N1CCCN(c2ccc3nnc(-c4ccccc4)n3n2)CC1 | -18.2% | -22.2% | · | ·
O=C(Nc1cccc(C(F)(F)F)c1)c1cnc2c(c1)N(Cc1ccccc1)CCC2 | 31.6µM* | 63.1µM* | -30.3%[70.6 µM] | i
O=C(CCc1ccnc(N2CCCC2)c1)N1CCN(c2cccc(Cl)c2)CC1 | ? | 31.6µM* | -14.9% | i
CC1(c2ccccc2)N(Cc2ccccc2C#N)C(=O)OC12CCN(CCc1ccccc1)CC2 (stereo unspecified) | ? | ? | -5.2% | i
O=C1CCN(CC(O)Cc2ccccc2)c2cc3c(cc2CN1Cc1ccccc1)OCO3 (stereo unspecified) | ? | 39.8µM* | · | ·
Cc1csc(NC(=O)[C@@H]2C[C@H](c3cccc(C(F)(F)F)c3)N(Cc3cnn(C)c3)C2)n1 | 28.2µM* | ? | -13.5% | i
Cc1ccc(C2c3cc(OCc4nc(C(=O)NCC5CC5)co4)ccc3CCN2C(=O)C2CC2)cc1 (stereo unspecified) | 28.2µM* | 35.5µM* | -23.1% | i
CC1(COc2ccccc2)COc2ccc(C(=O)NCCc3ccccc3)cc2N1 (stereo unspecified) | ? | ? | -5.1%[70.6 µM] | i
Cc1ccc(Nc2ccnc(N3CCN(C(=O)C4CC4)CC3)n2)cc1 | 31.6µM* | 70.8µM* | · | ·
COc1ccccc1Nc1ccnc(N2CCC(NC(=O)Cc3ccc(F)cc3)CC2)n1 | ? | 44.7µM* | · | ·
O=C(NCc1ccc(C(F)(F)F)cc1)C1CCN(C(=O)c2ccc(-c3cncnc3)cc2)CC1 | 17.8µM* | ? | · | ·
COc1cncc(-c2cn(C)c(=O)n3cc(CNc4ccccc4)nc23)c1 | ? | ? | -9.4%[70.6 µM] | i
Cc1ccc(C(=O)N2CCC3(CC2)N=C(c2ccc(C)cc2)NO3)cc1 | -29.2% | -16.6% | -24.5% | 35.5µM*
O=c1n(-c2ccc(Cl)cc2)nc2n1CCN(CC1CC1)C2 | -6.1%[138 µM] | -14.3%[172 µM] | · | ·
Cc1nn(-c2ccccc2)c2c1C(C1CC1)N(CC1CN(C(=O)C3CCCC3)C1)C2=O (stereo unspecified) | 44.7µM* | ? | · | ·
O=S(=O)(NC1CCN(c2cc(N3CCOCC3)cnn2)C1)c1ccccc1 (stereo unspecified) | -15.3% | -16.9% | · | ·
SMILES | 3T3 cytotox | HEK cytotox | hNpr1 antagonist | FLuc inh
Cc1ccc(C2c3cc(OCc4nc(C(=O)NC5CC5)co4)ccc3CCN2C(=O)C2CC2)cc1 (stereo unspecified) | ? | ? | -24.4% | i
Cc1ccc(-c2cccc(CN3CCCC(c4nc5ccc(F)cc5c(=O)[nH]4)C3)c2)c(C)c1 (stereo unspecified) | 39.8µM* | 31.6µM*! | -5.1% | i
Cc1ccccc1S(=O)(=O)N1CCC(n2cnnc2-c2ccccc2)CC1 | -17.5% | -0.6% | 4.6% | i
Cc1oc(C(O)c2ccccc2)nc1C(=O)Nc1ccc2[nH]ccc2c1 (stereo unspecified) | ? | 100µM* | -5.4%[70.6 µM] | 50.1µM*
Cc1cccc(-c2cccc(CN3CCCC(C(=O)N4CCN(C)CC4)C3)c2)c1 (stereo unspecified) | ? | 25.1µM* | · | ·
O=C(NC1CC1)c1ccccc1OCC1CCCN(CC2=Cc3ccccc3OC2)C1 (stereo unspecified) | ? | 39.8µM* | ? | i
COc1ccc(OCC(O)CN2CCC(=O)N(C/C=C/c3ccccc3)CCc3ccccc32)cc1 (stereo unspecified) | ? | 28.2µM* | · | ·

From PubChem BioAssay
